Consider 13 compounds from PubChem BioAssay (NCI).

SMILES strings stand for the structures. About 83,000 compounds went through this panel and 20% of them were active in at least one assay; those are over-represented in the sample as a whole.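 96-well plates, one dose, 48 hours. Percent growth reported; active if below 10.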 A number with no mark means an inactive call. Activity calls are given as the source filed them.

Among the test systems are HCT-15 colon; HT29 colon; SNB-75 CNS; SNB-19 CNS; U251 CNS; PC-3 prostate; SK-MEL-5 melanoma; UACC-62 melanoma; LOX IMVI melanoma; SK-MEL-28 melanoma.
Experiment in all cases: NCI-60 one-dose screen, 48 h (100 = growth as untreated, 0 = no growth, -100 = all killed)
What all share (conditions): 10 µM unless noted

Consider `COc1ccc(Cn2cc3c(c2-c2ccccc2)CCCc2cnoc2-3)cc1`, for which the growth with HCT-15 colon is 32.5%; in the assay on HT29 colon, 20.4%; with SNB-75 CNS it was 51.2%; in the assay with SNB-19 CNS it was 61%; in the assay on U251 CNS, 57.7%; with PC-3 prostate, 60%. The growth with SK-MEL-5 melanoma is 50.1%; in the assay on UACC-62 melanoma it was 42.7%; in the assay with LOX IMVI melanoma, 53.5%; in the assay with SK-MEL-28 melanoma it was 62%.
For `NC(=O)C(=Cc1ccc(Cl)cc1)C(N)=O`, the growth is 36.6% with HCT-15 colon; 77.4% in the assay with HT29 colon; 62.4% in the assay on SNB-75 CNS; 77.9% in the assay on SNB-19 CNS; 68.7% in the assay with U251 CNS; 70.4% with PC-3 prostate. The growth in the assay on SK-MEL-5 melanoma was 95.4%; in the assay with UACC-62 melanoma it was 85.3%; with LOX IMVI melanoma it was 57.4%; in the assay with SK-MEL-28 melanoma, 70%.
In the case of `Cc1ccc(/C=C/CC(=O)Nc2ccc(C(=O)Nc3ccc(F)cc3N)nc2)cn1`, the growth in the assay with HCT-15 colon is 52.3%; in the assay on HT29 colon, 15.9%; in the assay with SNB-75 CNS, 36.7%; with SNB-19 CNS, 60%; in the assay with U251 CNS it was 44.9%; in the assay on PC-3 prostate, 42.9%. In addition, the growth was 20.9% in the assay on SK-MEL-5 melanoma, 21.8% in the assay with UACC-62 melanoma, 24.3% in the assay with LOX IMVI melanoma and 25.3% in the assay with SK-MEL-28 melanoma.
Regarding `CCc1ccc(NC(=O)N[C@@H](Cc2cc(F)cc(F)c2)C(=O)N[C@@H]2C(=O)N3CCC[C@H]3C(=O)N3CCO[C@H](C)[C@H]3C(=O)N[C@@H](CO)C(=O)N3C[C@H](C)C[C@H]3C(=O)O[C@H]2C)c(F)c1`, the growth in the assay on HCT-15 colon was 15.8%; in the assay on HT29 colon it was 30.5%; in the assay on SNB-75 CNS it was 20.3%; with SNB-19 CNS it was 26.9%; in the assay on U251 CNS, 29%; in the assay on PC-3 prostate, 17.3%. Also, the growth in the assay with SK-MEL-5 melanoma is -2.9% (active); with UACC-62 melanoma, 26.3%; in the assay on LOX IMVI melanoma, 20.4%; in the assay on SK-MEL-28 melanoma it was 43.4%.
For `N#C/C(=C\c1ccc(Cl)cc1Cl)C(N)=O`, the growth with HCT-15 colon was 87.7%; in the assay on HT29 colon, 106%; in the assay on SNB-75 CNS, 90.2%; with SNB-19 CNS it was 97.6%; in the assay with U251 CNS, 95.5%; in the assay on PC-3 prostate it was 92.5%. Further, the growth is 101% with SK-MEL-5 melanoma, 96.8% with UACC-62 melanoma, 97.3% in the assay on LOX IMVI melanoma and 112% with SK-MEL-28 melanoma.
For the compound `N#Cc1c(NC(=O)c2ccccc2C(F)(F)F)sc2c1CCC(=O)C2`, the growth in the assay on HCT-15 colon is -32.3% (active); in the assay with HT29 colon, 8.88% (active); in the assay on SNB-75 CNS, 20.1%; in the assay with SNB-19 CNS, 15.5%; in the assay with U251 CNS, 16.3%; with PC-3 prostate, 13%. The growth with SK-MEL-5 melanoma was -75.5% (active); in the assay with UACC-62 melanoma, -26.9% (active); in the assay with LOX IMVI melanoma it was 6.27% (active); in the assay on SK-MEL-28 melanoma, -14.9% (active).
On to `C(=C(\C1=NCCN1)n1cnc2ccccc21)/c1cccc2ccccc12`, for which the growth is 88.2% in the assay on HCT-15 colon; 95% in the assay on HT29 colon; 78.2% in the assay with SNB-75 CNS; 88.8% in the assay on SNB-19 CNS; 94.6% in the assay on U251 CNS; 78.6% in the assay with PC-3 prostate. For the same compound, the growth with SK-MEL-5 melanoma is 87.3%; with UACC-62 melanoma, 88.1%; with LOX IMVI melanoma, 83.8%; with SK-MEL-28 melanoma, 93.8%.
`CC(=O)Oc1ccc(CCN2C(=O)CSC2=S)cc1`: the growth in the assay on HCT-15 colon was 62.3%; with HT29 colon it was 107%; in the assay with SNB-75 CNS, 103%; with SNB-19 CNS, 94.9%; in the assay on U251 CNS, 104%; with PC-3 prostate, 78.2%. For the same compound, the growth with SK-MEL-5 melanoma is 86%; in the assay on UACC-62 melanoma it was 85.7%; in the assay on LOX IMVI melanoma it was 41.6%; in the assay on SK-MEL-28 melanoma, 90.6%.
Consider `CCN1C(=O)N(CC)C2SC(N/N=C/c3ccccc3)=NC21` (stereo not given), for which the growth was 16.9% in the assay with HCT-15 colon; -0.975% (active) with HT29 colon; 37.4% in the assay with SNB-75 CNS; 27.3% in the assay with SNB-19 CNS; 17.1% with U251 CNS; 28% with PC-3 prostate. Also, the growth in the assay on SK-MEL-5 melanoma was 12.1%; with UACC-62 melanoma, 37%; in the assay on LOX IMVI melanoma, 17.3%; in the assay with SK-MEL-28 melanoma it was 58.1%.
On to `O=C(COc1ccc(C2SCC(=O)N2c2ccc(F)cc2)cc1)c1ccccc1` (stereo not given), for which the growth is 95.7% in the assay on HCT-15 colon; 109% in the assay on HT29 colon; 83.1% in the assay on SNB-75 CNS; 91.5% in the assay on SNB-19 CNS; 101% in the assay on U251 CNS; 79.2% in the assay on PC-3 prostate. Also, the growth in the assay on SK-MEL-5 melanoma is 97.7%; with UACC-62 melanoma it was 61.4%; with LOX IMVI melanoma, 87.6%; with SK-MEL-28 melanoma, 102%.
Regarding `N#Cc1c(-c2ccccc2)cc(-c2c[nH]c3ccccc23)nc1-c1c[nH]c2ccccc12`, the growth is 99.3% in the assay on HCT-15 colon; 103% in the assay on HT29 colon; 81.2% with SNB-75 CNS; 97.6% in the assay with SNB-19 CNS; 94.3% in the assay on U251 CNS; 92.4% in the assay with PC-3 prostate. Further, the growth was 99.2% in the assay with SK-MEL-5 melanoma, 94.9% in the assay with UACC-62 melanoma, 100% with LOX IMVI melanoma and 110% in the assay with SK-MEL-28 melanoma.
With `C/C(=N\NC(=O)CSc1nc2sc3c(c2c(=O)n1-c1ccccc1)CCC(C)C3)c1ccc(Cl)cc1` (stereo not given), the growth is 25.7% in the assay with HCT-15 colon; 62.8% in the assay on HT29 colon; 41.5% in the assay with SNB-75 CNS; 35.3% in the assay with SNB-19 CNS; 26.7% in the assay on U251 CNS; 31.7% with PC-3 prostate. Besides, the growth was -14.9% (active) in the assay on SK-MEL-5 melanoma, 4.83% (active) in the assay with UACC-62 melanoma, 6.72% (active) in the assay on LOX IMVI melanoma and 25.4% in the assay with SK-MEL-28 melanoma.
Turning to `CS(=O)c1nccc(-c2c(-c3ccc(F)c(OCCc4ccccc4)c3)nc3sccn23)n1` (stereo not given), the growth with HCT-15 colon is 65.4%; in the assay on HT29 colon, 59.9%; in the assay on SNB-75 CNS it was 106%; in the assay with SNB-19 CNS, 86.6%; with U251 CNS it was 106%; in the assay on PC-3 prostate, 64.6%. For the same compound, the growth in the assay with SK-MEL-5 melanoma was 100%; in the assay with UACC-62 melanoma, 93.8%; in the assay with LOX IMVI melanoma, 72.1%; in the assay with SK-MEL-28 melanoma, 87.8%.
